The campaign covered roughly 25,000 compounds. About 970 (3.9%) were called active. Inconclusive results (about 8%) are left out. How the calls were made is not given here. The list comes from a sample in which actives are over-represented; it also holds similar structures and randomly drawn compounds.
Legend:
Test in all cases: Primary Screen for Target Class Profiling of Small Molecule Inhibitors of Methyltransferases
[1] = biological target: Catechol O-methyltransferase (Homo sapiens) (UniProt P21964); details: purified enzyme, MTase-Glo SAH luminescence; activity change, negative = inhibition: at 40 µM, stronger effect = lower value; outcome: 40 uM
Sequence of Catechol O-methyltransferase (Homo sapiens) (P21964 whole entry, looked up): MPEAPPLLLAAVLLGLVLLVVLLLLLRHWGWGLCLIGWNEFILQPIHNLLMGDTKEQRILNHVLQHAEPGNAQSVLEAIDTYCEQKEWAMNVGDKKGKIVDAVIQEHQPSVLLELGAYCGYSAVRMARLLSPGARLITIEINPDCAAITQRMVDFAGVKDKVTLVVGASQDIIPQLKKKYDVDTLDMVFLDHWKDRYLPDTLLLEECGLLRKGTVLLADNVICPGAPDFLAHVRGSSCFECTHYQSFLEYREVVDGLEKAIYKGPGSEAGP
Procedure, shortened: (§1)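 Each enzyme was assayed with SAM and its substrate. SAH formation detected by MTase-Glo luminescence; single-point 40 uM screen[…].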

[2] = biological target: Glycine N-methyltransferase (Homo sapiens) (UniProt Q14749); details: purified enzyme, MTase-Glo SAH luminescence; measured here: GNMT inhibition; at 40 µM; stronger effect = lower value
Sequence of Glycine N-methyltransferase (Homo sapiens) (Q14749 whole entry, looked up): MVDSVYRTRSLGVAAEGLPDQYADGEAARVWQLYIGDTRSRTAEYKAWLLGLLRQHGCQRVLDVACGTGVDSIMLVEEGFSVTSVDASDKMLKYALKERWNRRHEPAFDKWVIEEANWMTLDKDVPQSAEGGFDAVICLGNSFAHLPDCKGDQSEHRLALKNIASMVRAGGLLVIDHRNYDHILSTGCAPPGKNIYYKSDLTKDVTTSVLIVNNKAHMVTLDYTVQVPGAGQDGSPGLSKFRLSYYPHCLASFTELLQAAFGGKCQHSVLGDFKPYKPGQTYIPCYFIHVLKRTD
Procedure, shortened: as §1

[3] = biological target: Guanidinoacetate N-methyltransferase (Homo sapiens) (UniProt Q14353); details: purified enzyme, MTase-Glo SAH luminescence; measured here: GAMT inhibition; at 40 µM; stronger effect = lower value
Procedure, shortened: as §1

[4] = biological target: Histamine N-methyltransferase (Homo sapiens) (UniProt P50135); details: purified enzyme, MTase-Glo SAH luminescence; measured here: HNMT inhibition; at 40 µM; stronger effect = lower value
Sequence of Histamine N-methyltransferase (Homo sapiens) (P50135 whole entry, looked up): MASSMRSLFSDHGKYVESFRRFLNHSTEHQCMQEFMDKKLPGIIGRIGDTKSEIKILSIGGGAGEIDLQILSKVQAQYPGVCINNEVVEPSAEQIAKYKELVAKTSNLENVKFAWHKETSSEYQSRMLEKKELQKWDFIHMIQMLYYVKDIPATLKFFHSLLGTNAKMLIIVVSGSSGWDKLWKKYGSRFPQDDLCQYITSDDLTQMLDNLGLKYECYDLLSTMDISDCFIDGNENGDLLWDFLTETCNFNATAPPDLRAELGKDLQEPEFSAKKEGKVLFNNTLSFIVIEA
Procedure, shortened: as §1

[5] = biological target: Nicotinamide N-methyltransferase (Homo sapiens) (UniProt P40261); details: purified enzyme, MTase-Glo SAH luminescence; measured here: NNMT inhibition; at 40 µM; stronger effect = lower value
Sequence of Nicotinamide N-methyltransferase (Homo sapiens) (P40261 whole entry, looked up): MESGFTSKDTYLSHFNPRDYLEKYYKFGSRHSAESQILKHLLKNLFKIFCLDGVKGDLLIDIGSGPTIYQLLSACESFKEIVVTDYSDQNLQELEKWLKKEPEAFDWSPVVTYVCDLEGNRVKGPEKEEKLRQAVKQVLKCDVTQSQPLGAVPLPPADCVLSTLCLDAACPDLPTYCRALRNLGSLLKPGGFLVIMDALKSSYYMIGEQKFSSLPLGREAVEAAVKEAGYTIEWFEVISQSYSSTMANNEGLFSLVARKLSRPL
Procedure, shortened: as §1

[6] = biological target: Phenylethanolamine N-methyltransferase (Homo sapiens) (UniProt P11086); details: purified enzyme, MTase-Glo SAH luminescence; measured here: PNMT inhibition; at 40 µM; stronger effect = lower value
Sequence of Phenylethanolamine N-methyltransferase (Homo sapiens) (P11086 whole entry, looked up): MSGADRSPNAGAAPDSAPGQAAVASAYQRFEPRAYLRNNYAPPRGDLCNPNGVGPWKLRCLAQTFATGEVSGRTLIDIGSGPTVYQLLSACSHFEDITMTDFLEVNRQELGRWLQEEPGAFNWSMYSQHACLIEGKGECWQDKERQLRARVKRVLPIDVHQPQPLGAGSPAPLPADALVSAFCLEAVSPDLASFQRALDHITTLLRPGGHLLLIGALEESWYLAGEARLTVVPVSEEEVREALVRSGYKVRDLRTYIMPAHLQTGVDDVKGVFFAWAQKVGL
Procedure, shortened: as §1
On the % scale 0 is the no-effect control and ±100 the full control effect.

SMILES | activity change, negative = inhibition [1] | activity change, negative = inhibition [2] | activity change, negative = inhibition [3] | activity change, negative = inhibition [4] | activity change, negative = inhibition [5] | activity change, negative = inhibition [6]
CCCNC(=O)Cn1ccc2cc(S(=O)(=O)N3CCCCC3)ccc21 | 4.84% (inactive) | 9.68% | 1.89% | 7.8% | 9.14% | 4.01%
COc1cccc(-c2nnc3n(CCc4ccccc4)c(=O)c4ccccc4n23)c1O | 0.892% (inactive) | -4.84% | 0.066% | 2.53% | -3.08% | 0.274%
COc1ccc(CN2C(=O)c3ccc(-c4ccco4)n3CC2(C)C(=O)NC2CCCCCC2)cc1 (stereo not given) | -2.99% (inactive) | -14.7% | 0.968% | -7.66% | -8.88% | -4.52%
COc1cccc(-c2ccc(C(=O)NCCN[S+](=O)([O-])c3cccs3)cc2)c1 | 1.95% (inactive) | -8.51% | -1.67% | -4.59% | -5.98% | -13%
CN(C)CCN(C)[C@H]1[C@@H]2OC[C@@H](O2)[C@@H](NCc2ccc(N(C)C)cc2)[C@@H]1O | 2.76% (inactive) | 0.488% | 1.19% | 0.035% | -5% | 0.902%
O=C(/C=C/c1ccc(CN(CCO)CCc2c[nH]c3ccccc23)cc1)NO | 19.6% (active) | -17.2% | – | -68.8% | -31% | 12.3%
COc1ccccc1CNC(=O)c1nn(CC2CC2)c2c1CNCC2 | -8.87% (inactive) | -6.08% | -7.04% | -9.87% | -14.1% | -12.2%
Cc1cccc(NC(=O)CSc2nnc3n(CC(C)C)c(=O)c4ccc(C(=O)NC(C)C)cc4n23)c1 | 2.32% (inactive) | 0.335% | 4.37% | 4.71% | -3.04% | 1.77%
CC1(C)CCC(C)(C)c2cc3c(cc21)Sc1ccccc1N=C3c1ccc(C(=O)O)cc1 | 9.33% (inactive) | 1.76% | 4.41% | 11.6% | -26.9% | 3.91%
COC(=O)CCc1cc2ccoc2c(OC)c1O[C@@H]1O[C@H](CO)[C@@H](O)[C@H](O)[C@H]1O | 2.02% (inactive) | 2.54% | 4.92% | 10.2% | -6.92% | 6.11%
C=C1C(=O)O[C@@H]2C[C@@]3(C)CCCC(=C)[C@]3(O)C[C@H]12 | 6.75% (inactive) | 1.89% | 5.34% | 6.01% | -3.59% | 7.18%
CC(C)CCn1c(=O)c2ccc(C(=O)NC(C)C)cc2n2c(=O)n(CC(=O)Nc3ccccc3)nc12 | 3.2% (inactive) | 2.47% | 0% | -0.014% | 2.58% | 3.82%
Cc1ccc(COc2ccc3c(-c4ccccc4)cc(=O)oc3c2)cc1 | 1.55% (inactive) | -1.02% | 8.91% | 3.98% | 6.08% | -3.92%
O=C(Nc1ccc2ncnc(N3CCCCC3)c2c1)C1CCCCC1 | -91.5% (active) | -90.3% | -88.7% | -91.6% | -92.3% | -90.6%
CCCN1C(=O)c2c(C(=O)NCc3ccc(OC(C)C)cc3)ncn2CC1(C)C(=O)NCc1ccccc1 (stereo not given) | 7.93% (inactive) | 0.786% | 0% | 10.9% | 0.527% | 8.93%
CCCCCCc1cc2c(-c3ccccc3)cc(=O)oc2cc1OCC(N)=O | -7.58% (inactive) | -9.86% | 1.37% | -0.051% | -9% | -8.85%
CCC1CCCCN1C(=O)Cn1c(=O)oc2cc(S(=O)(=O)N3CCCC3)ccc21 (stereo not given) | 1.3% (inactive) | -2.17% | 1.65% | -2.01% | 0.211% | -0.075%
CCCn1c(=O)c2ccc(C(=O)NC(C)C)cc2n2c(=O)n(CC(=O)NCc3ccccc3Cl)nc12 | 4.33% (inactive) | 2.57% | 1.92% | 6.44% | 8% | 4.03%
CN1C(=O)c2cc(C(=O)N3CCN(Cc4ccccc4)CC3)nn2CC1(C)C(=O)NCc1ccccc1 (stereo not given) | 1.23% (inactive) | 5.09% | 0.749% | 4.84% | 6.08% | -8.04%
COc1ccccc1N1CCN(S(=O)(=O)c2cc3c(cc2C)n(C)c(=O)n3C)CC1 | 8.56% (inactive) | 5.66% | 0% | 4.91% | -2.8% | 0.426%
Cc1ccccc1CN1C(=O)c2cc(-c3cccs3)nn2CC1(C)C(=O)NC1CCCCC1 (stereo not given) | 0.113% (inactive) | -0.305% | 0% | 0.259% | 3.22% | -1.18%
COc1ccc(C(=O)N2CCC3(CC2)CCC(O)(CN(C)C)CC3)cc1OC | 2.82% (inactive) | -0.206% | -1.89% | -18.9% | -5.54% | -1.06%
Oc1cc2c(cc1O)CN(C(=S)NCCc1ccc(Cl)cc1)CCC2 | 143% (active) | -83% | 4.04% | -4.18% | -9.24% | 0.975%
CC(C)(C)c1ccc(C(=O)Nc2cc(Cl)c(Br)cc2C(=O)O)cc1 | -7.23% (active) | -49.9% | -17.8% | -39.8% | -69% | -27.1%
O=c1c2ccccc2n2c(=O)n(Cc3cccc(F)c3)nc2n1CCc1ccccc1 | -1.7% (inactive) | -7.42% | -7.2% | 8.21% | -7.17% | -9.52%
COCCN1CC2(CCC1=O)CCN(C(=O)[C@@H]1C[C@@H](O)CN1)CC2 | 4.29% (inactive) | -0.827% | -1.32% | 1.21% | 0.29% | -19.8%
